# IL1B secr inh – inhibitors of inflammasome signaling (IL-1 beta secretion). THP-1 LPS/ATP IL-1B secretion, AlphaLISA, 16 h; hits give low values. activity change, % at 57.5 µM. 4.7% of 360,000 active; in the data active means activity change below about -50%; inconclusive means mostly about -30% to -49%; further: on the % scale 0 is the no-effect control and ±100 the full control effect
#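 Secreted IL-1B measured by AlphaLISA bead assay after 16 h compound exposure of THP-1 cells; compounds (final up to 57.5 uM) added 1 h before LPS (250 ng/mL) and ATP (1.25 mM) stimulation; lower signal means less secretion.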
# S2 tox – cell viability loss in ATXN counter-screen; S2 cells (HEK-293 line with an ATXN2-luciferase reporter) viability, CellTiter-Fluor protease fluorescence, 24 h; Potency, µM (highest dose often 56.7 µM), usual class: cytotoxic; 0.49% of 400,000 active; AID 651635; further: potency means the concentration at half of the fitted maximal effect; nearly all actives have a fitted effect of over 40% in size
# DRD3 agonist – agonists of human D3 dopamine receptor. P35462. D3R DiscoveRx beta-arrestin cells, luminescence, 90 min. max activation, %. 0.58% of 410,000 active. AID 652048; in the data active means max activation above about 30%; further: 0% is about no effect
# Target sequence (P35462 whole entry, looked up): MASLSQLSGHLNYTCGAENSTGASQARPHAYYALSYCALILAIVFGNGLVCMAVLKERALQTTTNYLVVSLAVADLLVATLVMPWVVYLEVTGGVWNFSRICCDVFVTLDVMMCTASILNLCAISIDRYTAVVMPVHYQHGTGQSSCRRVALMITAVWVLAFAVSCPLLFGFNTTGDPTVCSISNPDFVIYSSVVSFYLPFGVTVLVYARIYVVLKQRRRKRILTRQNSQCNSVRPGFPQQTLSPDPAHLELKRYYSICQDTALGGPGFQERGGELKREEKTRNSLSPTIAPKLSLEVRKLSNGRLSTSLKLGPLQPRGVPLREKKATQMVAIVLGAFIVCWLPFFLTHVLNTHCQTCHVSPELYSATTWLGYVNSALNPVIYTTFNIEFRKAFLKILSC
#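 Agonist mode: compounds and dopamine controls were applied to plated cells for 90 min at 37 degrees C after an overnight attachment at 1500 cells/well. Luminescent read-out followed 30 - 60 minutes at room temperature with DiscoveRx detection reagent.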
# DRD3 antagonist – antagonists of human D3 dopamine receptor; D3R cells, DiscoveRx beta-arrestin luminescence, antagonist mode; hits give low values; P35462; 2.5% of 360,000 active; max response, negative = inhibition, %; in the data active means max response below about -50%; inconclusive means no clear call, values can overlap the other calls; further: on the % scale 0 is the no-effect control and ±100 the full control effect
#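 Cells expressing the human receptor were seeded at 1500 cells/well, incubated overnight at 37 degrees C in 5% CO2, then exposed to library compounds with dopamine controls for 90 minutes at 37 degrees C before luminescent detection.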
# ATXN2 expr inh – ATXN2 expression inhibition. 0.72% of 360,000 active. Potency, µM (highest dose often 57 µM), inactives show top-dose activity change, negative = inhibition, most hits filed as inhibitors. HEK-293 ATXN2-luciferase reporter, luminescence, 24 h; further: potency means the concentration at half of the fitted maximal effect; on the % scale 0 is the no-effect control and ±100 the full control effect; nearly all actives have a fitted effect of over 55% in size
#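 qHTS (up to 57 uM final) was run with 24 h compound exposure of reporter cells at 37 °C. Each well was multiplexed: SteadyGlo luminescence measured ATXN2-luciferase expression after a fluorogenic Gly-Phe-AFC viability readout (25 uM final).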
# Integrin act MD – activators of alpha7 integrin expression for muscular dystrophy | Potency, µM (doses to about 38.3 µM), inactives show at the top dose activation, actives largely listed as activators | alpha7betagal myoblasts, beta-gal FDG fluorescence, 48 h | 0.064% of 350,000 active | AID 624291;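 further: potency means the concentration at half of the fitted maximal effect; 100% = response of the positive control SU9516; nearly all actives have a fitted effect of over 60% in size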
#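 Alpha7betagal+/- myoblasts (passage 13) were plated 16-24 hr, then exposed to compounds (1:260 dilution of DMSO stock) for 48 hours at 37C. After MPER lysis, β-galactosidase reporter activity was read as FDG fluorescence (ex 480/em 540) after 30 minutes.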
# An asterisk follows results filed as active; i = inactive; ? = inconclusive; . = no result given; ! = a repeat was not active; [ ] = dose if it differs, or a comment. The list is not random: actives were taken first. Their share in the collection is about 7%. Unless noted, the call rests on the fitted dose curve; in most records, active means well fitted curve in the direction sought with a large enough effect; inconclusive means small, poorly fitted or top-dose-only effect, or another doubt; inactive means no such curve, though single readings can be large; an effect the other way counts as inactive or inconclusive.
SMILES,IL1B secr inh,S2 tox,DRD3 agonist,DRD3 antagonist,ATXN2 expr inh,Integrin act MD
CCN(CC)CCN(C(=O)c1ccc(C(=O)c2ccccc2)cc1)c1nc2cc3c(cc2s1)OCO3,-55*,i,-16,-6,-16%,16%
CCOC(=O)c1cnn(-c2ccccc2)c1NC(=O)C(F)(F)C(F)(F)C(F)(F)F,32,i,-4,-68*,-2%,-9%
COc1ccc(CNCc2cc(C)c(OC)cc2C)c(OC)c1,-63*,i,-22,-12,0%,-54%
COc1ccc(NC(=O)COc2ccccc2C(=O)NCC(c2ccccc2)N(C)C)cc1Cl (stereo not drawn),-102*,?,-10,16,-26%,-55%
Cc1cccc(CN(C)C)c1CC(O)(c1ccccc1)c1ccccc1,-4,i,9,0,-7%,15%
COc1ccc(NC(=O)C(=O)NNC(=O)c2cccs2)c(OC)c1,-5,i,-5,-73*,-11%,8%
O=C1c2cccc(NCCCNCCO)c2C(=O)c2cccc(NCCCNCCO)c21,-103*,.,-28,?,13µM*,0%
CCC(=O)N1c2ccc(S(=O)(=O)CCC(=O)N3CCn4c3nc3ccccc34)cc2CC1C (stereo not drawn),-97*,?,1,2,11%,-35%
CCOC(=O)N1CCN(CC(=O)N2c3ccccc3CCc3ccccc32)CC1,1,i,-1,-7,.,5%
COc1ccc(/C=N/OCc2ccc(Br)cc2)c(OC)c1,-19,i,8,10,.,-13%
CC(C)(C)n1nnnc1C(c1cccc(C#N)c1)N1CCC(Cc2ccccc2)CC1 (stereo not drawn),0,i,-9,14,-10%,-16%
CC12CCC(=O)C=C1CCC1C2CCC2(C)C1CCC2(O)C(=O)CO (stereo not drawn),-16,i,-3,-11,1%,.
COC(C/C=C/[C@H](O)COCc1ccccc1)OC,14,i,27,-18,3%,7%
CCC(CC)COC(=O)C1=C(C)NC(=O)NC1c1ccc2c(c1)OCO2 (stereo not drawn),-79*,i,9,14,-26%,-5%
COc1ccc(-n2ncc(C(C)NS(=O)(=O)c3cccs3)c2C)cc1 (stereo not drawn),2,i,-2,-76*,-14%,31%
CC1(C)N([O-])C2=C(CCCC2)[N+]1=O,17,i,1,-3,-31%[11.3 µM],-1%
CC(=O)c1c(C)[nH]c(C(=O)Nc2cccc(C(F)(F)F)c2)c1C,-73*,i,-28,0,-2%,0%
COc1ccc(C2C=C(c3ccc(C)c(C)c3)Nc3ncnn32)c(OC)c1OC (stereo not drawn),-14,.,-14,-68*,-24%,-23%
Cc1nn(CC(=O)N/N=C/c2cccs2)c(C)c1[N+](=O)[O-],-24,i,1,-17,-3%,-20%
CC(C)Cc1ccc(S(=O)(=O)Nc2cc3c(cc2N2CCOCC2)n(C)c(=O)c(=O)n3C)cc1,.,i,0,.,1%,.
CSCC[C@H](NC(=O)c1ccc2ccccc2c1)C(=O)N1CCC2(CC1)NCCc1[nH]cnc12,?,?,0,-10,4%,0%
C/C(CC1CC2=C(CC1(C)C)C(C)(C)CCC2)=N\NC(N)=S (stereo not drawn),-74*,.,-22,?,?,-57%
CC(=O)N(C)c1nnc(-c2cnccn2)s1,8,i,4,9,10%,-9%
N#CC1=C(N)C2=CCCC[C@H]2[C@H](c2ccccc2)C1(C#N)C#N,-56*,i,-9,-15,-18%,-5%
CCCS(=O)(=O)c1c(S(=O)(=O)CCC)c2ccc(C(C)=O)cn2c1C(=O)OC,-136*,i,-5,6,6%,-14%
SMILES,IL1B secr inh,S2 tox,DRD3 agonist,DRD3 antagonist,ATXN2 expr inh,Integrin act MD
Cc1cccc(N2CC(O)=C(c3nc4ccccc4n3C)C2=N)c1,4,i,0,-10,10%,18%
CN(C)CCCN1C(=O)c2cccc3c(Br)ccc(c23)C1=O,-74*,.,3,-19,?,-64%
CCOc1nc(C#N)nc(N2CCCCC2)n1,-92*,i,-10,?,?,-13%
COc1ccc(-c2cc(C(F)(F)F)nc(N3CCN(C)CC3)n2)cc1,-65*,?,1,-66*,?,-53%
Cc1ccc(-c2noc(CCC(=O)NCCCN3CCN(c4cccc(Cl)c4)CC3)n2)cc1,-67*,i,-26,?,?,-54%
CC1CCCCC1NC(=O)CCC(=O)N1CCOc2ccc(Cl)cc21 (stereo not drawn),-6,i,-20,-53*,2%,-5%
CCCn1c(/C=C/c2ccccc2)nc2ccccc21,-21,?,31*!,22,96%,-35%
CCN1C(=O)c2cccc3c(N)ccc(c23)C1=O,0,?,4,23,.,7%
COc1ccc(C2c3ccc4ccccc4c3Oc3ncn(CCO)c(=N)c32)cc1 (stereo not drawn),-100*,?,1,-4,?,-14%
Cc1cc(O)c(C(=O)/C=C/c2ccc(C(C)C)cc2)c(=O)o1,-8,i,3,13,126%,-13%
CCCCCCn1c(=O)n2n(c1=O)C[C@]1(OC(=O)NCc3ccccc3)CN(S(=O)(=O)c3ccc(C)cc3)C[C@]1(O)C2,-24,?,3,22,-26%,-9%
CCn1c(-c2ccco2)n[nH]c1=S,7,i,1,-20,-1%,-9%
CCN1CCN(Cc2ccc(NC(=O)c3cc(NC(=O)c4ccno4)cc(OC)c3)cc2C(F)(F)F)CC1,?,?,-3,3,?,-49%
CCOC(=O)[C@H]1[C@H]2COc3ccc(Br)cc3[C@@H]2N2C(=O)CN(Cc3ccc(C)cc3)C(=O)[C@@]12C,-23,?,-2,-14,-33%,11%
COc1ccc(N2CCN(C(=O)c3cn(C)c4ccc(S(=O)(=O)N(C)C5CCCCC5)cc4c3=O)CC2)cc1,.,i,1,.,-5%,.
O=C(c1ccc(F)cc1)c1cn(Cc2ccccc2F)c2cc3c(cc2c1=O)OCCO3,.,?,2,.,-16%,.
Cc1ccc(-c2ccc(/C=C(\C#N)C(N)=S)n2C)cc1,21,i,-6,-7,25%,-17%
CC(=O)c1cccc(NC(=O)Nc2ccccc2)c1,-15,i,-4,-7,35%,17%
O=C(NCc1cccnc1)c1cc(-c2ccc(Cl)cc2)oc1C(F)(F)F,5,i,4,-4,-17%,6%
CCCOC(=O)CSc1nc(N)c(C#N)c(-c2ccco2)c1C#N,-88*,i,8,-12,-2%,6%
